# Source: PubChem BioAssay AID602270 (The Scripps Research Institute Molecular Screening Center, 2012)
# This is one part of the list. A number with no mark means an inactive call. Active and inactive are the calls of the source. Rule as the data show it: active = activation above about 4%; inactive = the rest.
# Tested on: Methionine sulfoxide reductase A (Bos taurus)
# Test: methionine sulfoxide reductase A activation – biochemical, absorbance, bovine, HTS, confirmation (AID 602270);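 also: enzyme coupled to thioredoxin and thioredoxin reductase with NADPH; 0% = vehicle wells and 100% = reference activator wells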
# Settings: purified bovine MsrA, absorbance read-out; at 10.6 µM; hits give high values
row,Structure (SMILES),activation
1,CN(C)S(=O)(=O)c1ccc(NC(=O)COC(=O)c2n[nH]c3ccccc23)cc1,1.95%
2,COc1ccc(C(CNC(=O)c2cc3c(s2)CCCC3)N2CCOCC2)cc1 (centres undefined),0.61%
3,CC(C)(C)C(=O)CCN1C(=O)C2(OCCO2)c2ccccc21,-4.67%
4,O=C(NCc1ccccc1)C1c2ccccc2OCC(=O)N1C1CC1 (centres undefined),1.81%
5,CN1c2ccc(C=O)c3c(C=O)ccc(c23)N(C)C1(C)C,-1.46%
6,CCCN(CC(=O)Nc1ccccc1C)C(=O)c1ccc2[nH]c3c(c2c1)CC(C)CC3 (centres undefined),2.07%
7,O=C(c1ccco1)N1CCN(Cc2cccc(C(F)(F)F)c2)CC1,-0.28%
8,CC1=NNC(=O)C1CCC(=O)N/N=C(\C)c1ccc(Cl)cc1 (centres undefined),-3.34%
9,O=C(O)c1ccccc1NC(=O)c1ccccc1-c1ccccc1C(=O)O,-3.02%
10,S=c1[nH]nc(NCCc2ccccc2)s1,7.45% (active)
11,COc1cccc(CNCCc2c[nH]c3ccccc23)c1OCc1ccccc1F,-2.23%
12,O=C(Cc1ccc(NC(=O)C2CCCN(C(=O)C3CCCCC3)C2)cc1)Nc1cccc(C(=O)N2CCCCC2)c1 (centres undefined),-3.28%
13,COc1ccccc1-n1cn[nH]c1=S,-0.06%
14,CC1(C)S[C@@H]2[C@H](NC(=O)COc3ccccc3)C(=O)N2C1C(=O)OCc1ccccc1 (some centres undefined),0.74%
15,CSCCC1NC(=O)N(CC(=O)Nc2cccc(S(=O)(=O)N3CCCCCC3)c2)C1=O (centres undefined),-0.9%
16,COc1ccc2nc(N3CCCC(O)C3)c(C#N)cc2c1 (centres undefined),-2.45%
17,COC(=O)CN1C(=O)C(O)=C(C(C)=O)C1c1ccc([N+](=O)[O-])cc1 (centres undefined),-2.94%
18,Cc1ccc(C)c(NC(=O)CSc2nnc(Cc3cccn3C)n2-c2ccc(F)cc2)c1,2.75%
19,CC(=O)N(O)CCCCCNC(=O)CCC(=O)N(O)CCCCCNC(=O)CCC(=O)N(O)CCCCCNC(=O)CCC(=O)O,-3.63%
20,CCOc1cccc(-n2nnnc2-c2ccc(OC)cc2)c1,-1.06%
21,O=C(O)c1ccccc1-c1ccccc1C(=O)Nc1cccc2ccccc12,-1.68%
22,CCOc1ccc2[nH]c(=S)sc2c1,1.68%
23,C=CCn1c(SCC(=O)c2c(N)n(C)c(=O)n(C)c2=O)nc2sc(CC)cc2c1=O,-2.75%
24,O=C(OCC(=O)N1CCN(c2ccccc2)CC1)c1ccc([N+](=O)[O-])s1,3.98% (active)
